# Source: PubChem BioAssay AID1508622 (National Center for Advancing Translational Sciences (NCATS), 2021)
# Activity calls are given as the source filed them. Where a call stands in place of a potency, no number is given. Calls follow the shape of the dose curve; as a rule, active = well fitted activation curve with a large enough effect; inconclusive = small, poorly fitted or top-dose-only effect; inactive = no such curve, though single readings can be large or run the other way.
# Assay: Confirmatory qHTS for Identification of Small Molecule Activators of Huntingtin-Antisense Promoter Activity
# Conditions: HEK293 HTT-AS promoter firefly luciferase reporter, 24 h; series mostly up to 57.5 µM
# Summary of the method: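 2,500 luciferase reporter HEK293 cells/well; 24 h culture; cpds up to 57.5 uM final, PTC124 50 uM ctrl; 24 h, 37C; Dual-Glo FLuc reagent, 10 min RT; lum. Norm.: vehicle 0%, zero RLU -100%.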
# Potency is read from the fitted curve at half-maximal effect.
row,SMILES,Potency
1,CCOc1ccc(C(=O)Nc2ccc(-n3nncc3-c3ccc(OC)cc3)cc2)cc1,inactive
2,CC(CNC(=O)c1ccc(CSc2nc3ccncc3n2Cc2ccc(F)cc2)cc1)c1ccccc1 (stereo not given),inactive
3,COc1ccc(NC(=O)Cn2nc(C(F)(F)F)c3c2CCCC3)cc1OC,inactive
4,Cn1c(SCc2ccc(F)cc2)nc2ccc(C(=O)NCc3ccc(F)cc3)cc21,inactive
5,Cc1ccccc1NC(=O)c1sc2nc3c(cc2c1N)CN(Cc1ccccc1)CC3,inactive
6,COc1ccc(Nc2sc(C(=O)c3ccccc3)c(N)c2C(=O)Nc2cc(C)ccc2C)c(OC)c1,inactive
7,Cc1cccc(N2CCN(C(=O)c3cccc(-n4c(C)nc5cccnc54)c3)CC2)c1C,inactive
8,COc1ccc(C2(CNC(=O)C(=O)Nc3cccc(C(F)(F)F)c3)CCCC2)cc1OC,inactive
9,O=C(Nc1cccc(C(=O)N2CCN(c3ccc(Cl)cc3)CC2)c1)c1nsc2ccccc12,0.151 µM (active)
10,COc1ccc(-n2c(-c3ccco3)nc3c(cnn3-c3ccc(Cl)cc3)c2=O)cc1,inactive
11,COc1ccc(C(=O)Nc2cccc(-c3cn4ccsc4n3)c2)c(OC)c1,13.5 µM (active)
12,COC(=O)c1c(C)oc2ccc(N(C(=O)c3ccncc3)S(=O)(=O)c3cc(C)c(C)cc3C)cc12,inactive
13,COc1cccc(OCc2nc3ccccc3n2CCOc2ccccc2)c1,inactive
14,Cc1ccc(NC(=O)C2CCN(S(=O)(=O)c3ccc4[nH]c5c(c4c3)CCCCC5)CC2)cc1,inactive
15,CC(C)(C)c1ccc(C(=O)Nc2ccc3c(c2)CCCN3C(=O)c2cccs2)cc1,inactive
